In all, about 290,000 compounds went through this assay and about 370 (0.13%) were called active.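 Rule for the calls: active = spots per cell inhibited over 60%, with over 100 cells counted and total cytoplasm intensity under 500,000; inconclusive = wells with under 100 cells, flagged as likely toxic; inactive = the rest.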 Many of the other results were omitted from the sample, so actives are more common in it than they were. Results with a measured potency or affinity are listed apart.
What follows are molecules tested against G-protein coupled receptor 55 (Homo sapiens) (UniProt Q9Y2T6) (assay: GPR55 antagonists blocking LPI-driven arrestin recruitment, primary screen, imaging, U2OS, beta-arrestin-GFP, LPI agonist (AID 2013;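 note: U2OS cells stably carrying GPR55 and arrestin-GFP stimulated by 5 µM LPI near EC80; imaged beta-arrestin-GFP aggregate spots per cell after agonist stimulation; plate controls were LPI-stimulated DMSO wells for no effect and DMSO wells without LPI for full effect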)). Conditions: U2OS GPR55 beta-arrestin-GFP translocation imaging, LPI antagonism; at 10 µM; stronger effect = higher value.
Sequence of G-protein coupled receptor 55 (Homo sapiens) (Q9Y2T6 whole entry, looked up): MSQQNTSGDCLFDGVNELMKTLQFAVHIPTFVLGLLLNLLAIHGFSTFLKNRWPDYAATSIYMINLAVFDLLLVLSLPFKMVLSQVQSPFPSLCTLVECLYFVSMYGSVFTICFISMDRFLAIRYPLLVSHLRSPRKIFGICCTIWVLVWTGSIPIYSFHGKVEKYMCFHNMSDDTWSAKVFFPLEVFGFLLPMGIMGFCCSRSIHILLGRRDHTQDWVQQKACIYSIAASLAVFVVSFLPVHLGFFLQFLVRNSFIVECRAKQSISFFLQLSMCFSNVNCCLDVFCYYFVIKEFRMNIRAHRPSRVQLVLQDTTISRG

inhibition, active:
CC(C)(C)c1ccc(S(=O)(=O)Nc2ccc(Cc3ccncc3)cc2)cc1 80.2%
COc1cc(/C=C2\C(=O)N(c3ccc(NC(C)=O)cc3)N=C2c2ccccc2)ccc1O 89.7%
CCCC(=O)N(C1CC(C)C(C#N)(C#N)C1(C#N)C#N)N(C)C (stereo not drawn) 98.9%
Cc1ccccc1N=Nc1c(C)[nH]n(C(N)=S)c1=O 93.2%
Cc1ccc(NC2(C(F)(F)F)N=C(c3ccccc3)NC2=O)nc1 (stereo not drawn) 87%

inhibition, inactive:
CC(C)CC(=O)NNC(=O)c1ccc(Cl)cc1 4.3%
Cc1ccc(C(=O)NC2CC(C)(C)NC(C)(C)C2)cc1Cl -5.9%
CCOC(=O)N1CCN(C(=O)C2CCC(CNS(=O)(=O)c3ccccc3)CC2)CC1 (stereo not drawn) 14.3%
COc1ccc2[nH]c3c(=O)n(/N=C/c4ccc(OC)c(CN5CCCC5)c4)c(C)nc3c2c1 11.7%
CCc1ccc(CCC(=O)Nc2nccs2)o1 2.3%
CCN1CCN(C(c2cccc(OC)c2OC)c2nnnn2Cc2ccco2)CC1 (stereo not drawn) -6.5%
COC(=O)C1=C(C)NC(=O)CC1c1cccc(Cl)c1Cl (stereo not drawn) 10%
CCOC(=O)CC1C(=O)NCCN1S(=O)(=O)c1ccc(C)cc1 (stereo not drawn) 6.6%
CCCCN(C(=O)CCCc1nc2ccccc2c(=O)[nH]1)c1c(N)n(CCCC)c(=O)[nH]c1=O 21.5%
COc1ccc(C(=O)NCC2(c3ccc(OC)c(OC)c3)CCCC2)c(OC)c1 -8.5%
Cc1ccc(-n2ncc3c2CC(C)(C)CC3NC(=O)C2CCOCC2)cc1 (stereo not drawn) 9.6%
CN1C(=O)/C(=C\c2cc(N=Nc3ccccc3)ccc2O)SC1=S 19.5%
O=S(=O)(Nc1ccc(Cc2ccncc2)cc1)c1ccc(Cl)cc1 -2.3%
COCCN=C1N[C@@H](c2cccc(C(F)(F)F)c2)C(C(=O)OC)=C(C)N1Cc1ccccc1 31.8%
CC1=NOC(=O)/C1=C\c1ccc(-c2ccc(Cl)cc2Cl)o1 21%
CC(=O)/C(=C\N(C)C)Sc1ccc(Cl)cc1 0.6%
O=C(c1ccc(Oc2ccc([N+](=O)[O-])cc2Cl)cc1)N1CCCC1 -12.4%
COc1ccc(-c2n[nH]c(C)c2-c2ccc(Cl)cc2)c(O)c1 12.3%
COC(=O)c1cnc(SCC(=O)c2ccccc2)n1C 2%
COc1ccc(/C=C(\C#N)C(=O)NC(C)c2ccccc2)cc1O (stereo not drawn) 4.5%
COc1cccc(-c2cc(=O)c3cc(NC(=O)c4ccc(Cl)cc4)ccc3[nH]2)c1 -2.5%
[N-]=[N+]=NC[C@H](c1ccccc1)N1CCN(Cc2ccccc2)CCC1=O 9.8%
CN1Cc2c(N3CCOCC3)nc3sc(C(=O)c4ccccc4)c(N)c3c2CC1(C)C 1.2%
O=C(Nc1ccc(F)cc1F)c1c(C(F)(F)F)ccnc1Oc1cccc(C(F)(F)F)c1 6.9%
Cc1ccccc1NC(=O)Nc1cc(S(N)(=O)=O)ccc1C -2.7%
CN(C)CCCN(C(=O)CCc1ccccc1)c1nc2ccc(Br)cc2s1 44.7%
CCCNc1nc(=S)n(-c2ccccc2)c(C)c1C(C)=O 4.7%
CC(=O)N1CCN(S(=O)(=O)c2ccc(C)cc2)C1c1ccc(N(C)C)cc1 (stereo not drawn) 3.3%
Cc1ncsc1CCOC(=O)c1ccc(N2CCOCC2)c([N+](=O)[O-])c1 -11%
Clc1ccccc1OCCCn1ccnc1 -2.4%
COc1cc(OC)c(-c2sc(Nc3ccccc3)n[n+]2-c2ccc(F)cc2)cc1OC -3%
O=C1C2C3C=CC(C3)C2C(=O)N1CCCCCCN1C(=O)C2C3C=CC(C3)C2C1=O (stereo not drawn) 12%
O=C(CC12CC3CC(CC(C3)C1)C2)Nc1ccc(C(=O)O)cc1 -2.4%
CC(=O)c1c(C)nc2ccccn12 5.4%
COc1ccc(-n2ncc(C(=O)NC3CC3)c2C2CCN(C(=O)OC(C)(C)C)CC2)cc1 12.4%
Cc1c(CN2CCN(CC(C)(C)C)C(CCO)C2)[nH]c2ccccc12 (stereo not drawn) 7.5%
Cc1cc(/C=C2\SC(N)=NC2=O)c(C)n1-c1ccccc1 -9.3%
CCN1CCCC1CN(Cc1cc2ccc(C)cc2[nH]c1=O)C(=S)Nc1ccc(F)cc1 (stereo not drawn) 23.5%
O=C(O)c1cccc(N2C(=O)/C(=C/c3ccc([N+](=O)[O-])cc3)C=C2c2ccccc2)c1 -16.1%
CCOc1ccc(C(=O)NC(=S)N(Cc2ccccc2)Cc2ccccc2)cc1 8.8%
CC(C)Sc1cc(N2CCCC2)nc(-c2ccccc2Cl)n1 7.8%
S=C1Cc2ccccc2N1 -4.5%
Cc1onc(-c2ccccc2)c1C(=O)N1CCCN2C(=O)c3ccccc3C21 (stereo not drawn) -4.5%
COc1ccccc1OCC(=O)NCc1nc(-c2ccccc2)no1 4.4%
COc1ccc2[nH]cc(C=O)c2c1 -7.9%
Cc1ccccc1CC(=O)N1CCN(C(=O)C2CCCO2)CC1 (stereo not drawn) 10.1%
COc1ccc(-c2cn[nH]c2-c2ccc(OCC(=O)NN)cc2O)cc1 -13.4%
Cc1ccc(C(=O)Nc2ccccc2N2CCCCC2)cc1 0.4%
O=C(CSc1nc2ccccc2s1)N1CCCCC1 7.6%
COc1ccc(-c2cc(C(=O)N3CCN(c4ccccc4O)CC3)c3ccccc3n2)cc1OC 13.3%
CC(=O)N(C1CC(C)C(C#N)(C#N)C1(C#N)C#N)N(C)C (stereo not drawn) 7.5%
Cc1nc([N+](=O)[O-])cn1CC(=O)Nc1ccc(F)c(Cl)c1 1.9%
O=C(CSc1ccc(F)cc1)NC12CC3CC(CC(C3)C1)C2 -6%

From PubChem BioAssay AID2013 (Sanford-Burnham Center for Chemical Genomics, 2009)
